Experimental findings from PubChem BioAssay are described below.

The structures appear in SMILES notation. Calls of active or inactive are those of the source.

Assay [1] has as its system PRMT1 (protein arginine N-methyltransferase 1). Briefly: small molecules binding arginine methyltransferase PRMT1 – biochemical, small-molecule microarray, 635 nm fluorescence, primary screen (AID 1088).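 Further: binding of Prmt1 protein to compounds spotted on small-molecule microarray slides.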 The settings on record: higher = more signal.
Assay [2] in a line: growth effects on S. cerevisiae YJM789 – YJM789 clinical isolate, OD600, 24 h, basal, primary screen (AID 1089).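 Further: growth of clinical yeast isolate S. cerevisiae YJM 789 seeded 1000 cells per well; test concentration not given here.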 The settings on record: higher = more signal, called active from +8 up or from −8 down.
A short description of assay [3]: S. pombe growth modifiers, basal conditions – strain 972, OD600, 24 h, no modulator, primary screen (AID 1090).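 Further: basal condition with compound alone and no growth modifier present; test concentration not given here.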 Particulars: S. pombe 972 growth, higher = more signal, called active from +8 up or from −8 down.
Assay [4] is described as follows: budding yeast growth modifiers under rapamycin – strain BY4716, OD600, 96 h, primary screen (AID 1091). Further: test concentration not given here. Particulars: S. cerevisiae BY4716 + rapamycin, higher = more signal, called active from +8 up or from −8 down.
In assay [5] the target is Torsin-1A-interacting protein 2 (Homo sapiens) (UniProt Q8NFQ8). Briefly: small molecules binding lysate-expressed LULL1 – cell lysate, human LULL1 lysate, 635/667 nm fluorescence, primary screen (AID 1092).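 Further: probe is lysate of COS7 cells overexpressing human LULL1; score merges per-feature 667 nm fluorescence with signal-to-noise.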 Particulars: small-molecule microarray, hLULL1 lysate binding, 635 nm fluorescence; higher = more signal.
Assay [6] is described as follows: optical density change of DRC41 E. coli – strain DRC41, OD650, 24 h, E. coli filamentation project, primary screen (AID 1093).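 Further: MC1000 strain lacking acrAB efflux and sulA so SOS filamentation is blocked; test concentration not given here.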 The settings on record: E. coli DRC41 growth, higher = more signal, called active from +8 up or from −8 down.
Assay [7] can be described thus: probe aLefty2 binding to arrayed compounds – biochemical, biotinylated probe, 635/667 nm fluorescence, primary screen (AID 1094).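 Further: score merges spot fluorescence near 667 nm with spot signal-to-noise ratio.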 The settings on record: small-molecule microarray, higher = more signal.
For assay [8], the system named is Noggin (protein binding on small-molecule microarray). Briefly: small molecules binding Noggin protein – biochemical, 635/667 nm fluorescence, primary screen (AID 1095).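 Further: score merges 667 nm feature fluorescence with signal to noise over triplicate slides.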 The settings on record: 635 nm fluorescence, higher = more signal.
Assay [9] addresses Neurogenic locus notch homolog protein 3 (Homo sapiens) (UniProt Q9UM47). The assay is described as follows: small molecules binding NOTCH3 protein – biochemical, 635/667 nm fluorescence, primary screen (AID 1096). The settings on record: small-molecule microarray, 635 nm fluorescence, higher = more signal.
A short description of assay [10]: probe aEGFR binding to arrayed compounds – biochemical, biotinylated probe, 635/667 nm fluorescence, primary screen (AID 1097).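 Further: probe is a biotinylated anti-EGFR antibody binding compounds printed on slides; score combines fluorescence near 667 nm and signal to noise of each spot.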 The settings on record: small-molecule microarray, higher = more signal.

Sequence of Neurogenic locus notch homolog protein 3 (Homo sapiens) (Q9UM47 whole entry, looked up): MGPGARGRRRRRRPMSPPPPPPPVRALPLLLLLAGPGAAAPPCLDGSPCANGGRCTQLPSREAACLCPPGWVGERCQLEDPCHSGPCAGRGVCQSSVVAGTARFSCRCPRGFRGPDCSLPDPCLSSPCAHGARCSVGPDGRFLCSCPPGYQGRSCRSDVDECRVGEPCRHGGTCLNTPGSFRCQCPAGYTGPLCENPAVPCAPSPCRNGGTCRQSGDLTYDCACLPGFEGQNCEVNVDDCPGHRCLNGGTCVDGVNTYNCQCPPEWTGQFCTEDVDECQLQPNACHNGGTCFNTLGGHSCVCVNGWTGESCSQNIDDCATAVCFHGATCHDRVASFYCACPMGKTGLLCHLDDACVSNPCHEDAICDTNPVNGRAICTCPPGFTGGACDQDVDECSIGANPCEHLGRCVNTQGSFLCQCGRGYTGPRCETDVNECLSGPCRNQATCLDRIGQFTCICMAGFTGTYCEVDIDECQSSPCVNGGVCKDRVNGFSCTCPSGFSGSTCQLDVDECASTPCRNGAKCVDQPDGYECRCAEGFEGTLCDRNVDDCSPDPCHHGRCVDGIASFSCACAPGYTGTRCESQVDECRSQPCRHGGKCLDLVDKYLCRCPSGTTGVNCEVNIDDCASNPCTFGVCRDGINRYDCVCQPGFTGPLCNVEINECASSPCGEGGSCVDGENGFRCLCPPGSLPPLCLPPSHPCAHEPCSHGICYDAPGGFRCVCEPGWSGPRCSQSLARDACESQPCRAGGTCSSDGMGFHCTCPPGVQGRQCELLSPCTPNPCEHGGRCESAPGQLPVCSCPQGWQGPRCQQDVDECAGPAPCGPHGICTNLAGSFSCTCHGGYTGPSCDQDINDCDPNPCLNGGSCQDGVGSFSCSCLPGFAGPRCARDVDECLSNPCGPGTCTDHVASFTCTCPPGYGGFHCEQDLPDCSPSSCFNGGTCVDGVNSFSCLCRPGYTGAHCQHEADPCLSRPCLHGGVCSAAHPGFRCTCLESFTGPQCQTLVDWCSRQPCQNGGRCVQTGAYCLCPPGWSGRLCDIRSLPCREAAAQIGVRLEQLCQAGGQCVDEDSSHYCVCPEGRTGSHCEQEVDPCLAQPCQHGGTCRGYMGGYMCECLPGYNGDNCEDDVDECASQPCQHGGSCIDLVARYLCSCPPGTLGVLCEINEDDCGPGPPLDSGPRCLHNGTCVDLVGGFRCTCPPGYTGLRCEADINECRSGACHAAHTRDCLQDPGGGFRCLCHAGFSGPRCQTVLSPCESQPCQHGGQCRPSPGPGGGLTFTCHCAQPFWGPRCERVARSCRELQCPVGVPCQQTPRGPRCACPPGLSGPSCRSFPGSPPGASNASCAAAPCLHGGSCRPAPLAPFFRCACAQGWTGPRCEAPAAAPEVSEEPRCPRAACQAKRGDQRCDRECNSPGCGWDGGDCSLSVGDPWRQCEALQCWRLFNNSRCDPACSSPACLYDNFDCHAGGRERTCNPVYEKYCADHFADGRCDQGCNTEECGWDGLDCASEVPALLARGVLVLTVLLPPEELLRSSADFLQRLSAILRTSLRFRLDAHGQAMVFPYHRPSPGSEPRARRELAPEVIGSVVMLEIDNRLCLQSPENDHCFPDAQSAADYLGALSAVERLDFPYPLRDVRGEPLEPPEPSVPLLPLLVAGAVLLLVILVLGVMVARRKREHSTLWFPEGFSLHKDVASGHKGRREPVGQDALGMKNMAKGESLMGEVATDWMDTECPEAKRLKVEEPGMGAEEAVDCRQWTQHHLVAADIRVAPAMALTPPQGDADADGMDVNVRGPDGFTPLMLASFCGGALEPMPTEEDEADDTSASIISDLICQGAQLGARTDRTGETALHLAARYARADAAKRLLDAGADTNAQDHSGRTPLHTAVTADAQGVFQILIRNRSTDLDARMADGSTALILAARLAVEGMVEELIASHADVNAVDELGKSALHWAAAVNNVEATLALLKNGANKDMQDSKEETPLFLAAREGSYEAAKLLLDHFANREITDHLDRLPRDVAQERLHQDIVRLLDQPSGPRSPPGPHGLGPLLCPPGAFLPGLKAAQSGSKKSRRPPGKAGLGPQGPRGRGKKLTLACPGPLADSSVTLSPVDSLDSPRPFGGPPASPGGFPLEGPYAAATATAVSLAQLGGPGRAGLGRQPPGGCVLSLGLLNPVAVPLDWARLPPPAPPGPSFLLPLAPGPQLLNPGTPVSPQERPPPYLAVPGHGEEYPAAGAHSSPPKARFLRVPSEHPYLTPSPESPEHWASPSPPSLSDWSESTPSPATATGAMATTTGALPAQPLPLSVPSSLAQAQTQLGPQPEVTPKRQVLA
Sequence of Torsin-1A-interacting protein 2 (Homo sapiens) (Q8NFQ8 whole entry, looked up): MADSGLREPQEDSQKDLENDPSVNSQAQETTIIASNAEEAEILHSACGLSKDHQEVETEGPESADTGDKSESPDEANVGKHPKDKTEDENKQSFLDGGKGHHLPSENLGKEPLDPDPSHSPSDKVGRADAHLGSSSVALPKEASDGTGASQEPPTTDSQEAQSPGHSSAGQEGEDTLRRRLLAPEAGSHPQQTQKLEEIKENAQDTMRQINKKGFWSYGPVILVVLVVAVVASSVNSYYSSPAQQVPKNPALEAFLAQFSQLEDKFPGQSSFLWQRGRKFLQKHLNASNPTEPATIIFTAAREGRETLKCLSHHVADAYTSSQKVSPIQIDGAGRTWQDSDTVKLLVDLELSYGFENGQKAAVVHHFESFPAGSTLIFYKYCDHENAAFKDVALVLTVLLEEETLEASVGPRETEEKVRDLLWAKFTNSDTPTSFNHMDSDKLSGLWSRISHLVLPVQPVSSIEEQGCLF

Regarding `CCOC(=O)C[C@H]1[C@H](OC(=O)c2ccc(-c3ccccc3)cc2)[C@@H](NC(=O)C2CCCCC2)c2cc(OCCCO)ccc2N1C(=O)Cc1ccc(OC)cc1`, the composite z-score in assay [1] was 0.405; in assay [5], 0.852; in assay [7] it was -0.141; in assay [8] it was -0.141; in assay [9], 0.375; in assay [10] it was -0.114. In addition, the z-score in [2] is -0.253 (inactive); in assay [3] it was -0.0766 (inactive); in [4], 0.214 (inactive); in assay [6] it was -0.884 (inactive).
For the compound `CCCCCCc1nc(-c2ccc(OC)nc2)c(C)c2c1[Si](C(C)C)(C(C)C)OC2`, the composite z-score in [1] was 0.319; in [5], -0.627; in [7], 0.054; in assay [8], 0.293; in assay [9] it was 0.0448; in [10] it was -0.131. Further, the z-score in assay [2] was -0.0796 (inactive); in assay [3] it was -0.329 (inactive); in assay [4], 0.182 (inactive); in assay [6], 0.836 (inactive).
`C#CCN(C(=O)OC(C)(C)C)[C@H](CO)c1ccccc1`: the composite z-score in assay [1] was 0.738; in assay [5] it was 0.444; in assay [7], -0.235; in assay [8], 0.582; in assay [9], 0.524; in assay [10], -0.198. Further, the z-score was -0.365 (inactive) in assay [2], -2.99 (inactive) in [3], 0.368 (inactive) in assay [4] and -0.223 (inactive) in assay [6].
As to `O=C(NCCN1CCOCC1)[C@@H]1c2ccccc2C(=O)N(CC23CC4CC(CC(C4)C2)C3)[C@H]1c1ccc(CO)cc1`, the composite z-score in assay [1] is 1.55; in assay [5], 3.23; in assay [7], 0.0735; in assay [8], 0.495; in assay [9], 1.05; in assay [10] it was 0.0353. Besides, the z-score in [2] was -0.43 (inactive); in assay [3], -1.27 (inactive); in [4] it was 0.223 (inactive); in [6], 0.534 (inactive).
For `CC(C)C(=C=CC[C@H](O)c1cccc(OCCO)c1)C[C@H](O)c1ccccn1`, the composite z-score in [1] is 1.21; in assay [5] it was 1.55; in assay [7], -0.143; in [8], 0.731; in assay [9] it was 0.403; in [10], -0.157. For the same compound, the z-score was 0.262 (inactive) in [2], 0.317 (inactive) in assay [3], -0.647 (inactive) in assay [4] and 0.879 (inactive) in assay [6].
With `COc1cccc(C)c1NC(=O)O[C@H]1[C@H](OC(=O)Nc2ccccc2-c2ccccc2)[C@@H](OC(=O)Nc2ccccc2-c2ccccc2)[C@@H](OC)O[C@@H]1CO`, the composite z-score in assay [1] worked out at 1.53; in [5], 3.54; in [7], 0.0426; in assay [8] it was 1.36; in [9] it was 0.542; in assay [10], 0.0059. The z-score is 3.84 (inactive) in assay [2], 2.59 (inactive) in [3], 3.5 (inactive) in assay [4] and -0.692 (inactive) in assay [6].
For `CN1C2C=C(c3ccc(CO)cc3)C(C3C(=O)N(C(N)=O)C(=O)C32)C1C1CC1` (stereo not given), the composite z-score in assay [1] is 0.132; in assay [5], -0.0967; in [7], -0.178; in assay [8], -0.4; in assay [9], -0.607; in assay [10], -0.201. Moreover, the z-score in assay [2] is -1.07 (inactive); in assay [3] it was -0.257 (inactive); in assay [4], 1.2 (inactive); in assay [6] it was 0.214 (inactive).
For the compound `COc1ccc(C#Cc2ccc3c(c2)[C@]2(C(=O)N3)[C@H](c3ccccc3OCCO)N3[C@H](c4ccccc4)[C@H](c4ccccc4)OC(=O)[C@H]3[C@@H]2C(=O)NC[C@H](O)c2ccccc2)cc1`, the composite z-score in assay [1] was 1.54; in assay [5], 3; in [7], -0.0168; in assay [8], 1.58; in [9], 1.08; in assay [10], 0.095. For the same compound, the z-score was 2.42 (inactive) in [2], 2.18 (inactive) in [3], 2.92 (inactive) in assay [4] and 2.11 (inactive) in assay [6].
Turning to `C=CCNC(=O)[C@@H]1[C@H]2C(=O)O[C@H](c3ccccc3)[C@H](c3ccccc3)N2[C@H](c2ccc(O)cc2)[C@@]12C(=O)N(C(=O)OCCOC)c1ccc(C#CCC(C(=O)OC)C(=O)OC)cc12`, the composite z-score is 1.5 in [1]; 2.11 in [5]; -0.156 in assay [7]; 1.03 in assay [8]; 0.959 in [9]; -0.027 in [10]. In addition, the z-score in [2] is 1.03 (inactive); in assay [3], 0.405 (inactive); in assay [4], 0.624 (inactive); in assay [6], 1.19 (inactive).
`C=CCNC(=O)[C@@H]1[C@H]2C(=O)O[C@H](c3ccccc3)[C@H](c3ccccc3)N2[C@H](c2ccc(OCCO)cc2)[C@@]12C(=O)Nc1ccc(C#CC3=CCCCC3)cc12`: the composite z-score was 1.54 in assay [1]; 2.94 in assay [5]; -0.168 in assay [7]; 0.918 in assay [8]; 1.14 in [9]; 0.0526 in assay [10]. The z-score in [2] is 1.78 (inactive); in assay [3], 1.18 (inactive); in assay [4] it was 3.36 (inactive); in assay [6], -0.639 (inactive).
As for `[N-]=[N+]=Nc1ccccc1C[C@]1(C(N)=O)COC(c2ccc(OCCCO)cc2)=N1`, the composite z-score in [1] is -0.0424; in assay [5], 2.84; in [7] it was 0.538; in [8], -0.863; in [9], -0.0154; in assay [10], 0.516. In addition, the z-score in assay [2] is -0.684 (inactive); in assay [3], -0.846 (inactive); in assay [4], 0.0643 (inactive); in [6], 0.0474 (inactive).
